Laboratory results reported in PubChem BioAssay AID651899 (Broad Institute, 2012).
Entries with a potency or affinity are not part of this list. Calls of active or inactive are those of the source. No rule for the calls is given here.

Assay: cytotoxicity in HEK293 cells, dose response, cytotoxicity control, cell-based, plate reader, cherry-pick (AID 651899);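 also: cells exposed to compound for 48 hours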
Conditions: series mostly up to 26 µM; activity change, negative = cytotoxicity: at the top concentration

SMILES	activity change, negative = cytotoxicity
CCN1[C@H](C(=O)NCc2ccccc2)[C@@H](CO)[C@@H]2Cn3c(ccc(-c4cccnc4)c3=O)[C@@H]21	12.6% (inactive)
CC(C)(C)[S@](=O)N1Cc2cc(C(=O)NCc3ccccc3F)nc(-c3cccc(-c4cccnc4)c3)c2[C@@H]1CCO	-18.8% [at 23.5 µM] (inactive)
O=C(N[C@@H]1CC[C@H](CCn2cc(-c3cccnc3)nn2)O[C@@H]1CO)c1ccccc1F	7.06% (inactive)
CSc1ccc(S(=O)(=O)N2CCC(C(=O)Nc3cccnc3)CC2)cc1	-0.874% (inactive)
O=C1CCCc2c1cc(C(=O)NCc1ccco1)c(=O)n2-c1ccc(Cl)cc1	0.469% (inactive)
CC(=O)c1ccc(C(=O)N2CCCC(Nc3ccccc3)C2)s1 (stereo not given)	1.06% (inactive)
O=C(CSc1nc2c(c(=O)n1-c1ccccc1)SCC2)N1CCOCC1	44% (inactive)
COc1cc(C(=O)N2Cc3cc4ccccc4nc3C2C)cc(OC)c1OC (stereo not given)	36.1% (inactive)
COc1ccccc1S(=O)(=O)N1CC[C@@H]2[C@H](CO)Nc3ccc(-c4cccc(C#N)c4)cc3[C@@H]21	16% (inactive)
CCC(=O)N1CC[C@@H]2[C@H]1c1cc(-c3cccc(F)c3)ccc1N(C)[C@@H]2CO	5.37% [at 23.5 µM] (inactive)
COC(=O)c1c(C(=O)OC)c(-c2ccccc2)n2c1CS(=O)C2 (stereo not given)	6.13% (inactive)
CCOC(=O)c1ccc2c(c1)nc(SCc1cn3ccsc3n1)n2CC	1.73% (inactive)
Cc1ccc(Cc2c(C)nc3nc(SCC(=O)NCc4ccco4)nn3c2C)cc1	-23.5% (inactive)
O=C(c1ccc2c(c1)OCO2)N1CC[C@@H]2[C@H](CO)Nc3ccc(-c4ccc(F)cc4)cc3[C@@H]21	6.2% (inactive)
O=C(Nc1ccccc1)N1CCN(Cc2ccc3c(c2)OCO3)CC1	9.86% (inactive)
